# ALOX12 inhib: 12-hLO (ALOX12) enzyme inhibition; 0.12% of 150,000 active; P18054; purified 12-hLO, xylenol orange hydroperoxide absorbance; Potency, µM (top dose mostly 57.1 µM), without a hit: top-dose activity change, negative = inhibition, most hits filed as inhibitors; further: potency means the concentration at half of the fitted maximal effect; nearly all actives have a fitted effect of over 55% in size
# Target sequence (P18054 whole entry, looked up): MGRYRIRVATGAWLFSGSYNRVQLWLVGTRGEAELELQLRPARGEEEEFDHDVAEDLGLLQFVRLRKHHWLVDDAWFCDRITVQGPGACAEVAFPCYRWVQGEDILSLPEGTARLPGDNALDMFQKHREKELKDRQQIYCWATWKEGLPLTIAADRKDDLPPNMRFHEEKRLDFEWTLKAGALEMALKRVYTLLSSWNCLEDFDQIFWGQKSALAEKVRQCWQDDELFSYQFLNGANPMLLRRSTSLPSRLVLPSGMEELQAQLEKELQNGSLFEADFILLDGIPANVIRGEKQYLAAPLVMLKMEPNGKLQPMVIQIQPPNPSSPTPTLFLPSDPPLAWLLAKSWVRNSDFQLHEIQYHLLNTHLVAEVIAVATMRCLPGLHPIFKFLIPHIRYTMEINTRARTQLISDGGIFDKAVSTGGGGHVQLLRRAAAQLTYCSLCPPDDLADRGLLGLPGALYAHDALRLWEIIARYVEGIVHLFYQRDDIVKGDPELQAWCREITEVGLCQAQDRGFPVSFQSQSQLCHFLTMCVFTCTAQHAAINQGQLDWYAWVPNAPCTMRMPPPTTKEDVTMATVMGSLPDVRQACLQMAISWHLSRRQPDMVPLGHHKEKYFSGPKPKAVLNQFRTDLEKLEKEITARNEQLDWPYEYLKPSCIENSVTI
#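 150 nM 12hLO, 25 mM Hepes pH 7.0 + 0.01% Triton X-100; cpd preinc 15 min RT; 40 uM arachidonic acid, 30 min RT; Fe-XO 30 min; A573/A405 ratio as read-out.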
# HPGD inh: inhibitors of human 15-hydroxyprostaglandin dehydrogenase (HPGD); P15428; purified HPGD, NADH fluorescence kinetic, PGE2 substrate; Potency, µM, inactives show top-dose activity change, negative = inhibition, actives largely listed as inhibitors; 4.3% of 150,000 active; AID 894; active means well fitted inhibition curve with a large enough effect, not every such curve was filed as active; inconclusive means small, poorly fitted or top-dose-only effect, or another doubt; inactive means no such curve, though single readings can be large or run the other way; further: potency means the concentration at half of the fitted maximal effect
#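 NADH formation kinetics: reaction with 30 uM PGE2 and 1 mM NAD+ (final), 20 nM enzyme, Tris-HCl pH 8 with Tween 20, after 15 min compound preincubation at room temperature. Fluorescence change, last versus first of five reads.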
# IMPase inh: cell-permeable inhibitors of inositol monophosphatase (IMPase) | P97697 | 120,000 tested, under 10 active | inhibition (IP1 accumulation), % at 46.1 µM | CHO-M1 cells, IP1 accumulation, HTRF TR-FRET ratio; active means well fitted curve in the direction sought with a large enough effect in the signal ratio, not every such curve was filed as active; inconclusive means small, poorly fitted or top-dose-only effect, or a change in a side signal; inactive means no such curve, though single readings can be large or run the other way; the % refers to the signal ratio;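 further: cells stimulated with carbachol in lithium chloride buffer; plate controls were DMSO basal wells for no effect and reference inhibitor wells for full effect; higher means more IMPase inhibition seen as more IP1 and lower FRET ratio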
#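 CHO-M1 cells (CHO stably expressing M1 receptor), compound up to 46 uM final, stimulated with carbachol (50 uM as added) in buffer with 50mM LiCl, pH 7.4, 30 min at 37C. Cytosolic IP1 read by TR-FRET; AC50 from Hill fits.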
# ALDH1A1 inh: blocks purified human ALDH1A1 activity; Purified ALDH1A1, NADH fluorescence, propionaldehyde substrate; Potency, µM (top dose mostly 75.3 µM), inactives show at the top dose activity, negative = inhibition, most hits filed as inhibitors; 7.3% of 220,000 active; active means well fitted inhibition curve with a large enough effect, not every such curve was filed as active; inconclusive means small, poorly fitted or top-dose-only effect, or another doubt; inactive means no such curve, though single readings can be large or run the other way;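 further: potency means the concentration at half of the fitted maximal effect; plate controls were no enzyme wells and a reference inhibitor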
# IMPase Li inh: membrane-permeable IMPase blocker, potentiated with lithium | 0.35% of 210,000 active | CHO-M1 cells, IP1 TR-FRET (IP-One), carbachol + lithium | Potency, µM (titrated, usually from 59.4 µM), without a hit: at the highest dose activity, negative = IMPase inhibition, hits mostly inhibitors;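 further: IP1 builds up when IMPase is blocked and the TR-FRET signal falls; potency means the concentration at half of the fitted maximal effect; plate controls were basal vehicle for no effect and high inhibitor control for full effect; nearly all actives have a fitted effect of over 50% in size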
#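 CHO cells stably expressing M1 receptor (2000/well) were cultured 16–30 h, then exposed to compounds with a small lithium addition for 30 min at 37C. IP1 was measured by TR-FRET competition; AC50 from Hill fits.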
# NPSR antagonist: blocks cAMP signaling of the human neuropeptide S receptor; Q6W5P4; CHO-NPSR cells, cAMP TR-FRET, antagonist mode; Potency, µM (doses to about 38.3 µM), inactives show at the highest dose activity change, negative = inhibition, actives largely listed as inhibitors; 1% of 220,000 active; further: potency means the concentration at half of the fitted maximal effect; nearly all actives have a fitted effect of over 50% in size
# An asterisk follows results filed as active; ? = inconclusive; nt = not tested or not shown; [ ] = dose if it differs, or a comment. Most compounds without a hit are left out; they make up all but 8.9% or so of the library. Unless noted, the call rests on the fitted dose curve; in most records, active means well fitted curve in the direction sought with a large enough effect; inconclusive means small, poorly fitted or top-dose-only effect, or another doubt; inactive means no such curve, though single readings can be large; an effect the other way counts as inactive or inconclusive. Unless noted, on the % scale 0 is the no-effect control and ±100 the full control effect.
SMILES,ALOX12 inhib,HPGD inh,IMPase inh,ALDH1A1 inh,IMPase Li inh,NPSR antagonist
Cc1ccc(CC(=O)NCCC(=O)O)cc1,nt,nt,nt,nt,nt,39.9%
Oc1cccc(C(=S)N2CCCCC2)c1,nt,nt,nt,11.2µM*,8.4%,8.8%
Cc1ccccc1N1CC(O)(c2ccccc2)[N+]2=C1SCC2 (stereo unspecified),-16.5%,-3.5%,-16.0,12.6µM*,10.9%,8.5%
CCOCCCNC(=S)NCCCNc1nc2ccc(C)cc2cc1C#N,nt,nt,nt,?,2.2%,-10.6%
Cc1ccc(OCCn2cc(Br)c(=O)[nH]c2=O)cc1,-2.1%,-0.6%,9.1,20µM*,-25.9%[38.3 µM],-13.8%[46.1 µM]
CCSc1nnc2nc3[nH]c4c(C)cccc4c3nn12,nt,nt,nt,14.4%,-9.2%,-27.8%
c1ccc(C2=NCCCN2)cc1,-3.2%,-7.3%,7.9,2.8%,-3.9%[38.3 µM],-2.2%[46.1 µM]
Cc1ccc(N=Cc2ccc(N(C)C)cc2)cc1C,nt,nt,nt,0.562µM*,-5.5%,10.7%
Cn1nc(NC(=O)C(C)(C)C)c2c(F)cccc21,nt,nt,nt,7.7%,nt,-19.2%
COC(=O)c1ccc(C=O)cc1,4.9%,-10.9%,nt,8.91µM*,-13.8%,nt
OC1(c2ccc(Br)cc2)CCNCC1,-4.6%,-3.3%,-7.2,7.2%,-1.1%[38.3 µM],1.1%[46.1 µM]
O=C(CN(CC1CCCO1)S(=O)(=O)c1ccc(S(=O)(=O)NCC2CCCO2)cc1)Nc1ccccc1 (stereo unspecified),-3.4%,2.9%,5.8,-4.4%,-6.0%[38.3 µM],-11.6%[46.1 µM]
O=C(O)c1ccccc1SC1CC(=O)N(c2ccccc2)C1=O (stereo unspecified),-2.5%,-4.1%,nt,2.51µM*,-0.3%,26.6%
COc1ccc(/C(O)=C2\C(=O)C(=O)N(c3cc(C)on3)C2c2ccccc2OC)cc1 (stereo unspecified),-5.6%,-23.9%,-28.8,22.4µM*,6.31µM*,1.9%[46.1 µM]
CCc1nc(N=C(N)N)nc2ccccc12,nt,nt,nt,2.4%,15.9%,11.5%
CCCCOC(=O)c1cc(C)nc2ccc(Br)cc12,-2.2%,-5.0%,1.3,-2.1%,-22.2%[38.3 µM],4.6%[46.1 µM]
CN1CCN(/N=C/c2ccc(-c3ccccc3)cc2)CC1,nt,nt,nt,-3.8%,22.7%,-26.2%
Cc1cc2cc(CNC(=O)c3cccs3)ccc2n1C,4.1%,2.82µM*,nt,-10.5%,-12.0%,-27.4%
O=C(c1ccc2c(=O)n3c(nc2c1)CCCCC3)N1CCN(c2ccccc2)CC1,nt,nt,nt,?,nt,8.7%
CCCCNS(=O)(=O)/C=C/c1ccccc1,-3.0%,-2.7%,nt,6.7%,2.3%,9.4%
CS(=O)(=O)Nc1ccc([N+](=O)[O-])cc1Oc1ccccc1,-3.2%,-11.7%,1.4,-0.7%,-4.1%,-18.7%
COc1ccc2cc(CN(CCc3ccccc3)Cc3nnnn3Cc3ccco3)c(=O)[nH]c2c1,?,-12.0%,7.8,0.0794µM*,-3.0%[38.3 µM],?
O=C(N/N=C/C=C/c1ccc([N+](=O)[O-])cc1)c1cccs1,-4.2%,15.8µM*,1.7,-11.9%,-24.7%[38.3 µM],-5.9%[46.1 µM]
Cc1cc(=S)[nH]c2ccccc12,-27.9%,14.1µM*,-6.0,?,-17.8%[38.3 µM],-3.6%[46.1 µM]
CN(C)S(=O)(=O)c1cccc(NC(=S)Nc2cccc3cnccc23)c1,nt,nt,nt,7.94µM*,nt,14.3%
SMILES,ALOX12 inhib,HPGD inh,IMPase inh,ALDH1A1 inh,IMPase Li inh,NPSR antagonist
Cn1ccnc1SCC(=O)Nc1cccc2ccccc12,-5.8%,25.1µM*,-0.6,-0.1%,-5.1%[38.3 µM],2.7%[46.1 µM]
CCn1c(C)nc2cc(C(=O)NNC(=S)Nc3ccccc3Cl)ccc21,0.6%,-25.1%,1.4,31.6µM*,-2.4%,5.2%[46.1 µM]
Cc1c(NC(=O)c2ccc(COc3ccc4ccccc4c3)o2)c(=O)n(-c2ccccc2)n1C,1.4%,35.5µM*,-0.6,?,-6.0%[38.3 µM],-0.2%[46.1 µM]
O=C(CN(Cc1cccs1)S(=O)(=O)c1ccc(S(=O)(=O)N2CCCCC2)cc1)Nc1ccccc1,-2.9%,-5.8%,nt,8.7%,2.3%,-15.6%
Cc1cc(C)nc(NS(=O)(=O)c2ccc(NC(=O)c3ccc4c(c3)OCCO4)cc2)n1,nt,nt,nt,25.1µM*,11.7%,-13.4%
CN(C)CCCN1C(=O)C(=O)/C(=C(/O)c2ccncc2)C1c1cccnc1 (stereo unspecified),1.5%,-12.2%,6.3,-2.5%,-9.6%[38.3 µM],9.6%[46.1 µM]
Cc1nonc1C1CCCN1Cc1cn[nH]c1-c1ccc(-c2ccccc2)cc1 (stereo unspecified),nt,nt,nt,7.08µM*,9.8%,?
Cc1nc(CS(=O)(=O)c2ccccc2)cc(Sc2ccc(Cl)cc2Cl)n1,-2.2%,-2.5%,5.8[1.84 µM],?,46.0%[38.3 µM],-18.1%[46.1 µM]
CC1CN(C(=O)C(C)Sc2nc3ccccc3s2)CC(C)O1 (stereo unspecified),-5.9%,28.2µM*,-3.3,?,-10.3%[38.3 µM],-11.1%[46.1 µM]
CC(C)CC(=O)NC(=S)NNC(=O)c1ccc([N+](=O)[O-])cc1,-3.8%,31.6µM*,nt,-4.1%,4.8%,10.5%
COc1ccc(NC(=O)CCN2CCC(C)CC2)cc1,4.2%,-2.8%,-2.8,-6.6%,20.9%[38.3 µM],-4.5%[46.1 µM]
CCOC(=O)/C(C(=O)Nc1ccccc1Cl)=C1/NC(C)(C)Cc2ccccc21,-5.3%,-25.6%,-6.3,14.1µM*,16.3%,1.9%[46.1 µM]
Cc1cc(NS(=O)(=O)c2ccc(NC(=S)NC(=O)c3ccccc3)cc2)no1,?,-10.9%,13.9,?,-4.6%,-16.2%[46.1 µM]
O=C(O)C1C2C=CC(C2)C1C(=O)NCc1ccco1 (stereo unspecified),nt,nt,nt,-0.4%,2.7%,12.5%
COC(=O)c1ccc(NC(=S)Nc2ccccc2)cc1,0.0%,-6.4%,-0.4,-2.6%,5.2%,5.6%[46.1 µM]
O=C(Cn1nc(C(F)F)cc1C(F)F)NNC(=S)Nc1ccc(F)cc1,-1.8%,-17.4%,3.8,0.0%,21.0%[38.3 µM],-7.8%[46.1 µM]
Cc1ccc(-c2cc[n+](Cc3ccccc3)cc2)cc1,nt,nt,nt,?,18.0%,6.1%
C(=N\N(Cc1ccccc1)c1ccccc1)/c1ccco1,nt,nt,nt,14.1µM*,18.2%,-39.9%
CC(=O)Oc1cccc(N2C(=O)C3C4C=CC(C4=C(C)C)C3C2=O)c1 (stereo unspecified),-7.6%,-10.8%,-0.7,7.08µM*,11.4%[38.3 µM],-3.1%[46.1 µM]
O=C(CC1CCS(=O)(=O)C1)Nc1ccc[nH]c1=O (stereo unspecified),8.7%,-20.4%,6.8,25.1µM*,-3.8%,20.0%[46.1 µM]
O=C1/C(=C/c2ccc(O)c([N+](=O)[O-])c2)SC(=S)N1Cc1ccccc1,nt,nt,nt,3.98µM*,11.1%,-43.5%
O=C(O)c1ccc(CSc2nnnn2C2CCCCC2)cc1,26.9%,-20.9%,-11.5,17.8µM*,12.8%,-4.5%[46.1 µM]
CCOc1ccc(NC(=O)C2CCN(c3nnnn3-c3ccccc3)CC2)cc1,-1.9%,-3.2%,-0.3,12.6µM*,5.4%,-4.5%[46.1 µM]
